The campaign covered roughly 96,000 compounds. About 19,000 (20%) were called active. Not all results are given here. A number with no mark means an inactive call.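 How the source made its calls: active means blocking of liver enzyme CYP2C9 beyond about 50% at 5 µM (limit read from the data); inactive means the rest.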

For the assay, the target named is Cytochrome P450 2C9 (Homo sapiens) (UniProt P11712). The assay can be described thus: blockers of cytochrome P450 2C9 activity – biochemical, luminescence, ADME assay, primary screen (AID 777). The settings on record: CYP2C9 Supersomes, luciferin-H conversion, at 5 µM, stronger effect = higher value.
Cytochrome P450 2C9 (Homo sapiens), sequence (P11712 whole entry, looked up): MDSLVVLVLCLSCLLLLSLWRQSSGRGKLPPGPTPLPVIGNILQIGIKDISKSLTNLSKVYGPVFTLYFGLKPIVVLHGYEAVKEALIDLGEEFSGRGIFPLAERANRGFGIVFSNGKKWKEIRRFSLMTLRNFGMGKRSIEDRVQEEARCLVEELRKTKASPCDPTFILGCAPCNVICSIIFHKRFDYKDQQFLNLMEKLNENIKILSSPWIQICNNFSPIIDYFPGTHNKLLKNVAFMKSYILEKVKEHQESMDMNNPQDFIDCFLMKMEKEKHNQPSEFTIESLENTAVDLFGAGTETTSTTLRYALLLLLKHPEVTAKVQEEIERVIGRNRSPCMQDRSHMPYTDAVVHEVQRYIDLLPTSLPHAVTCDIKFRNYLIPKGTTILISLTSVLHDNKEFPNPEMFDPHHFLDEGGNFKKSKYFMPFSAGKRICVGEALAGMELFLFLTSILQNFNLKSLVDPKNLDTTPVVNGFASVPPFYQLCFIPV
The inhibition is the drop in the measured response relative to a control, in per cent. For `Cc1ccc(C(=O)COc2cccc(NC(=O)c3ccco3)c2)cc1`, the inhibition was 32.1%. On to `O=C(c1cc(-c2ccccc2O)on1)N1CCCC1`, for which the inhibition is -51.3%.

Consider `O=C(NCN1CCN(CCO)CC1)c1cnccn1`, for which the inhibition was 10.7%. For `COc1ccc2oc(=O)c(C(=O)N3CCN(c4ccccc4F)CC3)cc2c1` the value was 28.7%.

Turning to `CCC(C)NC(=O)N[C@@H](CCSC)C(=O)O` (stereo partly drawn), the inhibition was 8.8%. As for `CC(=O)Nc1cccc(-c2cnc3ccccc3n2)c1`, the figure is 49.7%; as for `O=C(Nc1c2c(nn1-c1ccc(F)cc1)CS(=O)C2)C12CC3CC(CC(C3)C1)C2` (stereo not drawn), 14.4%. For `O=C(O)CSCc1ccc(C(=O)O)o1` the value was 13.1%.

`CC1CCCCN1CC(=O)NCc1ccc2c(c1)OCO2` (stereo not drawn): the inhibition was -6.6%. For the compound `Cc1cccc(-n2c(N)c(C(=O)N3CCN(C)CC3)sc2=S)c1`, the inhibition was 19.9%.

`Cc1noc(NS(=O)(=O)c2ccc(N/C=C/C(=O)c3ccccc3)cc2)c1C`: the inhibition is 93.9% (active).

Consider `c1cc(-n2cnnn2)ccc1NC1=NCCC1`, for which the inhibition was -26.8%. For `O=C1Nc2cc(Cl)c(Cl)cc2N(O)N1c1cc(Cl)cc(Cl)c1` the value was 89.3% (active).

Regarding `Cc1cccn2c(=O)c(/C=C(\C#N)S(=O)(=O)c3ccc(Cl)cc3)c(N3CCC(C(N)=O)CC3)nc12`, the inhibition is 96.9% (active). Consider `C=CCn1c(SCC(=O)c2ccc(Br)cc2)nnc1C(C)NC(=O)Cc1ccc(OC)cc1` (stereo not drawn), for which the inhibition is 30.7%.

Turning to `N#Cc1c2c(c(-c3ccccc3)[nH]c1=O)CCCC2`, the inhibition was -12.7%. For `CCOc1ccccc1NC(=O)C1CCC(CNc2c(N3CCOCC3)c(=O)c2=O)CC1` (stereo not drawn) the value was -30.1%; for `Cc1noc(C)c1S(=O)(=O)N(CC(=O)NCc1ccc(Cl)cc1)c1ccc2c(c1)OCO2`, 68.9% (active).

`COc1ccccc1-c1c(C)nn2c(C)c(C(C)=O)cnc12`: the inhibition is 3.7%. For `Oc1ccc(-c2onc3ccc(Cl)cc23)cc1` the value was 90.2% (active). As for `O=C(CSc1nnc(-c2ccccc2)o1)N1CCOCC1`, the figure is -9.8%; as for `CCC1(C)Cc2c(sc3[nH]c(=S)n(Cc4ccccc4)c(=O)c23)CO1` (stereo not drawn), 34.5%. As for `COc1ccc(-c2cc(C(=O)n3cnc4ccccc43)c3ccccc3n2)cc1`, the figure is 92.5% (active).

Regarding `CCOc1ccc2c(c1)cc(CN(C(=O)CC)C1CCCCC1)c1nnnn12`, the inhibition is 35.6%. As for `Cc1cc(C(=O)O)c(S(C)(=O)=O)s1`, the figure is -5.1%; as for `COc1ccc(O)c(C=Nc2cc(C)on2)c1`, -5.4%; as for `COC(=O)c1ccc(Sc2ccc(F)cc2)c(N)c1`, 43.1%. For `c1ccc2cc(OCCN3CCCC3)ccc2c1` the value was 2.2%; for `COc1cc(NS(=O)(=O)c2ccc(NC(C)=O)cc2)cc(OC)c1`, 43.7%. `O=C(Nc1ccn(Cc2ccc(F)cc2)n1)c1ccncc1`: the inhibition is 92.9% (active). For the compound `CSc1ccc(C#N)cc1NC(=O)c1ccc(Cl)cc1`, the inhibition was 6.3%.

Consider `O=C1N=C(N2CCOCC2)S/C1=C\C=C/c1ccccc1`, for which the inhibition is -28.7%. For `N/C(=N\OC(=O)Nc1ccc(Cl)c(Cl)c1)c1ncc(C(F)(F)F)cc1Cl` the value was -6.7%.

In the case of `C=CCn1c(N)c(S(=O)(=O)c2cccs2)c2nc3ccccc3nc21`, the inhibition was 86.3% (active).

As for `Cc1ccc(-c2ccnc3nc(Sc4ncc(C(F)(F)F)cc4Cl)nn23)cc1`, the inhibition was 9.8%. With `NNC(=O)C1CCCn2c1nc1sc3c(c1c2=O)CCCC3` (stereo not drawn), the inhibition was 21.6%. For `CCN(CC)C(=O)C1CCC(C)(C(=O)O)C1(C)C` (stereo not drawn) the value was -7.9%. In the case of `CCCOc1ccccc1C(=O)NCCCC(=O)O`, the inhibition is -8.2%.

As for `N#Cc1nc(Cc2cccc3ccccc23)oc1NCc1ccc2c(c1)OCO2`, the inhibition is 63.7% (active). For `CC(C)=C(NC(=O)c1ccco1)C(=O)NCCc1nc2ccccc2[nH]1` the value was -29.7%; for `CCCCn1c(SCC(=O)NCC2CCCO2)nc2ccc(N3CCOCC3)cc2c1=O` (stereo not drawn), 74.1% (active); for `O=C(Nc1cnn(Cc2ccc(Cl)cc2)c1)C1CCCC1`, 56.1% (active). As for `N#CCCN1CCN(S(=O)(=O)c2ccc(S(=O)(=O)N3CCCC3)cc2)CC1`, the figure is 16.2%; as for `CCOc1cc(C)c(Cl)cc1S(=O)(=O)n1nnc2ccccc21`, 39.1%; as for `O=C1CC(c2ccccc2)C(=O)N1c1cccc(O)c1` (stereo not drawn), 45%. Regarding `COc1ccc(NC(=S)N2N=CCC2c2ccccc2)cc1` (stereo not drawn), the inhibition is 10.8%. For `Clc1ccc(C=NC23CN4CN(CN(C4)C2)C3)cc1` the value was 1.1%; for `COc1cccc(N2CCN(C(=O)Nc3ccc4c(c3)NC(=O)CO4)CC2)c1`, 13%. As for `C/C(CC(O)(/C=N/O)c1ccccc1)=N\O` (stereo not drawn), the figure is -33%. With `Cc1ccccc1NC(=O)C(C)c1ccc(-c2ccccc2)c(F)c1` (stereo not drawn), the inhibition is 67.2% (active).

For `O=c1cc(-c2ccccc2)nc(N2CCCCC2)[nH]1`, the inhibition is -5.8%. For `COC(=O)[C@H](Cc1ccccc1)NC(=O)N1CC(C)OC(C)C1` (stereo partly drawn) the value was 4.3%; for `O=C(NCc1ccc2c(c1)OCO2)C1CCCN(S(=O)(=O)c2cccs2)C1` (stereo not drawn), 92.5% (active).

Take `O=S(=O)(c1ccc(Br)cc1)n1ccc2ccccc21`: the inhibition is -2.4%. As for `CCOc1ccc(CNC(=O)C2CC(=O)N(C3CCCC3)C2)cc1OC` (stereo not drawn), the figure is 7.1%; as for `COc1ccc(NC(=O)ON=C2c3ccccc3-c3ccccc32)cc1`, 16%; as for `CCN(CC)CCNC(=O)C1c2ccccc2C(=O)N(C)C1c1cn(C)c2ccccc12` (stereo not drawn), 1.7%. For `CCCCNC(=O)CSc1nccn1Cc1ccccc1` the value was 23%.

`O=C(CN1CCN(c2ccccc2F)CC1)c1ccc2c(c1)OCO2`: the inhibition was 74.2% (active). As for `CC(=O)N1Cc2ccccc2CC1C(=O)O` (stereo not drawn), the figure is -18.6%.

In the case of `Cc1cc(-n2nc(C)cc2C)n2nc(C)c(-c3ccccc3)c2n1`, the inhibition was 25.1%. As for `CCN(CCCNC(=O)C1CCN(S(=O)(=O)c2cnc[nH]2)CC1)c1ccccc1`, the figure is 81.8% (active); as for `O=C(NN1C(=O)C2C3C=CC(C4CC34)C2C1=O)c1ccc(Cl)cc1` (stereo not drawn), 9.6%; as for `COc1ccc(CCNC(=O)CN2CCC(n3nnc4cc(F)ccc43)CC2)cc1OC`, 28.1%. For `COc1ccc(-c2noc(COc3ccc(Cl)c(C)c3)n2)cc1`, the inhibition was 11.2%. For `CSc1ccc(S(=O)(=O)Nc2cccc(F)c2)cc1` the value was 93.8% (active); for `c1ccc(Cc2nn3c(Cn4cnc5ccccc54)nnc3s2)cc1`, 24.4%; for `Cn1c(=O)[nH]c(=O)c2c1nc(N1CCN(CCO)CC1)n2CCSc1nc2ccccc2s1`, -5.4%. As for `Cc1sc(NC(=O)C2C3CCC(O3)C2C(=O)O)c(C(=O)OC(C)C)c1-c1ccc(Cl)cc1` (stereo not drawn), the figure is 9.3%; as for `O=C(Nc1ccccc1)c1cccnc1Nc1ccccc1`, 1.5%; as for `COc1ccc2nc(N3CCCC(O)C3)c(C#N)cc2c1` (stereo not drawn), 63.9% (active). As for `CSCCC(NS(=O)(=O)c1ccc2c(c1)oc(=O)n2C)C(=O)NC1CCCc2ccccc21` (stereo not drawn), the inhibition is -0.6%.

In the case of `Cc1cc(C)n(C(=O)c2ccc(S(=O)(=O)N3CCCC3)cc2)n1`, the inhibition was 86.9% (active). Take `O=C1C2(c3ccccc3)CN(CCCO)CC1(c1ccccc1)CN(CCCO)C2`: the inhibition was 7.8%. For `CS(=O)(=O)N1CCN(C(=O)Cc2ccccc2)CC1` the value was -5.4%; for `CCOC(=O)CSc1nnc(CNc2ccc(F)cc2)o1`, 14.8%; for `CNC(=O)c1nnc(Cc2ccc(Cl)cc2)o1`, 5%. On to `Cn1cccc1C(=O)NC(=O)COC(=O)Cc1coc2ccc3ccccc3c12`, for which the inhibition is -91.7%. As for `O=C(NC1CCCCC1)N1CCc2[nH]c3ccccc3c2C1`, the figure is 27.9%; as for `CCOc1cccc(C(=O)Nc2cnn(Cc3ccccc3)c2)c1`, 10.6%. In the case of `CC(C)(C)n1nnnc1C(c1cccs1)N(Cc1cccnc1)CC1CCCO1` (stereo not drawn), the inhibition was 19.7%.

As for `Cc1nc(SCC(=O)Nc2cc(C)on2)c2c(C)c(C)sc2n1`, the inhibition was 14%. As for `Cc1cccc(N(CC(=O)N2CCOCC2)S(C)(=O)=O)c1`, the figure is 3.8%; as for `CCC1(CC)Cc2ccccc2-c2nc3ccccc3c(=O)n21`, 19.3%. As for `COc1cccc(-c2nnc(SCCOc3ccc4c(C)cc(=O)oc4c3)o2)c1`, the figure is 42.3%.

Turning to `Cc1cc(C=O)c(C)n1-c1ccc(NC2CCCCC2)c([N+](=O)[O-])c1`, the inhibition was 15.9%. As for `COc1ccc(N2C(=O)CN=C2Nc2cccc(C)c2C)cc1OC`, the figure is 10.9%; as for `CCCc1nc2ccccc2c(C(=O)OCC(=O)c2ccc3c(c2)NC(=O)CO3)c1CC`, -20.4%; as for `Cc1nn(-c2ncc(C(F)(F)F)cc2Cl)c(=O)n1-c1ccccc1`, -45.3%. As for `O=C(CNC(=O)c1ccc(Cl)cc1Cl)NCC(=O)Nc1ccccc1N1CCOCC1`, the figure is 57.6% (active); as for `CC(C)Oc1ccc(C2NC(=O)NC2=O)cc1` (stereo not drawn), -28.2%. Turning to `O=C(COC(=O)c1ccccc1SCC(=O)NC1CCCCC1)NC1CCCCC1`, the inhibition was 12.1%. `CCc1nnc(NC(=O)CCC(=O)NCc2ccccc2OC)s1`: the inhibition was -14.5%.

With `O=C(Nc1ccc(S(=O)(=O)N2CCCCC2)cc1)c1cnccn1`, the inhibition was 23.2%. For `COc1ccc2nc(NC3=NCN(CC4CCCO4)CN3)nc(C)c2c1` (stereo not drawn) the value was 1.3%; for `CC(=O)c1ccc(Oc2cc(C)nc(-n3nc(C)cc3C)n2)cc1`, -5%; for `Cc1ccc(Cn2ccc(NC(=O)c3cc(C(C)C)on3)n2)cc1`, 97.5% (active). For `Cc1ccc(C(c2sc3nc(C)nn3c2O)N2CCN(c3ccccc3)CC2)cc1` (stereo not drawn) the value was 36%.

These data come from PubChem BioAssay AID777 (Sanford-Burnham Center for Chemical Genomics, 2007).
